Source: PubChem BioAssay (National Center for Advancing Translational Sciences (NCATS))
Compounds with a hit are over-represented: about 13% of the library has one in this group of screens.
HCV inhibitor – inhibitors of hepatitis C virus infection; Potency, µM (series often up to 41.8 µM), without a hit: at the top dose activity change, negative = inhibition, usual class: inhibitors; 3.4% of 340,000 active; AID 651820; Huh7.5.1 HCVcc-Cre infection, luciferase reporter, 44 h; also: potency is read from the fitted curve at half-maximal effect
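1,000 cells/well; 4 h culture; + compound; + HCVcc-Cre (~0.5 moi); 44 h; luciferase substrate, RT 15 min; read 15 sec.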
Pf growth 48h – inhibits P. falciparum growth in the first generation, 48 h. P. falciparum luciferase growth in erythrocytes, 48 h. Potency, µM (titrated, usually from 28.7 µM), for the others: at the highest dose activity change, negative = inhibition, most hits filed as inhibitors. 5.9% of 310,000 active. AID 504832; also: potency is read from the fitted curve at half-maximal effect
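Erythrocytes infected with P. falciparum carrying an integrated firefly luciferase reporter (2% hematocrit, 0.1% parasitemia final) were exposed to compounds in RPMI 1640 with 0.5% Albumax at 37 C, 5% CO2. Growth inhibition was scored as reduced luminescence.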
Pf growth 96h – inhibits malaria parasite growth, 96 h; P. falciparum luciferase reporter growth, 96 h; Potency, µM (titrated, usually from 28.7 µM), for inactives: top-dose activity change, negative = inhibition, usual class: inhibitors; 6.9% of 320,000 active; also: potency is read from the fitted curve at half-maximal effect
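Parasite growth measured via integrated firefly luciferase reporter in P. falciparum. Infected erythrocytes at 2% hematocrit, 0.05% parasitemia final were treated 96 hours at 37 C under 5% CO2, and luminescence was read.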
HCMV inh – inhibitors of human cytomegalovirus. activity change, negative = inhibition, % at 57.5 µM. 4.5% of 410,000 active. HFF cells, HCMV-luciferase reporter, 72 h; active compounds read low. AID 1259415; in the data active = activity change below about -60%; inconclusive = no clear call, values can overlap the other calls; inactive = above about -39%
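After 16 h attachment at 37C, HFF cells received test compound and HCMV-luciferase (1 PFU/cell); reporter luminescence read 72 h later, data normalized against buffer-only and known inhibitor Salinomycin.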
* hit, by the source's call; ? = inconclusive; . = no result given. Unless noted, calls follow the shape of the dose curve; as a rule, active = well fitted inhibition curve with a large enough effect; inconclusive = small, poorly fitted or top-dose-only effect, or another doubt; inactive = no such curve, though single readings can be large or run the other way. % is scaled to controls: 0 for no effect and ±100 for the full control effect.

SMILES	HCV inhibitor	Pf growth 48h	Pf growth 96h	HCMV inh
Cc1cccc(N2CCN(C(=O)Cn3c(C)c4cnn(-c5ccccc5)c(=O)c4c3C)CC2)c1C	.	.	.	-81.3*
O=C(COc1ccc2c(c1)C(=O)CC1(CCCCC1)O2)NCc1ccccc1	?	8.28µM*	3.7µM*	-27.1
CC(C)Cn1c(N)c(C(=O)COC(=O)c2cnc(Cl)c(Cl)c2)c(=O)n(C)c1=O	15.8µM*	3.9%	20.2%	13.2
CCOc1ccc2nc(NC(=O)CS(=O)(=O)c3ccccc3)sc2c1	-10.6%	39.2%	5.22µM*	-10.3
Cc1cccc(CCNC(=O)COc2cc(=O)n(C)c3ccccc23)c1	-3.2%	-11.4%	10.4µM*	9.6
CCOC(=O)Nc1ccc2c(c1)N(C(=O)N1CCN(C)CC1)c1ccccc1CC2	24.2%	11.7µM*	0.2%	-17.8
Cc1cccc([C@@H]2[C@@H]3C(=O)N(Cc4ccccc4)C(=O)[C@@H]3[C@]3(Cc4ccccc4)C(=O)N(c4ccccc4)C(=O)N23)c1	-1.1%	10.4µM*	8.28µM*	-7.9
COc1ccc(-c2cc(C(F)(F)F)n3nc(C(=O)Nc4sc5c(c4C#N)CCC(C)C5)cc3n2)cc1OC (stereo unspecified)	.	.	.	-2.4
Cc1cc(C)c(COCc2cc(/C=N/O)c(C)cc2C)cc1/C=N/O	?	.	10.4µM*	-32.3
Cc1nc(-c2cccc(NC(=O)c3ccc(-n4nccc4C)cc3)c2)cs1	10µM*	14.6%	?	0.0
Cc1ccc(NC(=O)c2cccc3c(=O)c4c([nH]c23)CCCC4)c(C)c1	.	.	.	-4.8
CC1(C(=O)Nc2ccc3[nH]ncc3c2)CCN1C(=O)C1(c2ccccc2)CC1 (stereo unspecified)	.	.	.	-98.0*
CCOc1ccc2nc(NC(NC(=O)CC)(C(=O)OC)C(F)(F)F)sc2c1 (stereo unspecified)	7.1%	-18.9%	-6.5%	0.6
Cc1cc(NC(c2ccc(Cl)cc2)c2ccc3cccnc3c2O)no1 (stereo unspecified)	2.51µM*	.	0.329µM*	-97.7*
CCC(C)NC(=O)C1CCN(S(=O)(=O)c2ccc3c(ccn3CC)c2)CC1 (stereo unspecified)	.	.	.	8.0
NC(=O)C1CCN(C(=O)c2ccc3c(=O)n(Cc4ccco4)c(SCC(=O)c4ccccc4)nc3c2)CC1	-16.8%	-22.4%	65.2%	-38.6
COCCn1c(SCC(=O)Nc2cc(C)cc(C)c2)nc2ccccc2c1=O	?	-27.9%	149.3%	3.2
Cc1cc2cc3c(cc2nc1SCC(=O)OC(C)C)OCCO3	?	.	134.6%	60.5
O=C(Oc1cccc(OC(=O)c2ccco2)c1)c1ccco1	2.5%	-22.8%	14.7µM*	0.9
O=C(Nc1ccccc1)Nc1ccc(-n2ccc(C(F)(F)F)n2)cc1	?	?	3.29µM*	3.6
Cc1cc2nc3c(c(=O)n2[nH]1)CCCC3	0.9%	11.7µM*	6.4%	-9.8
C=C(C)COc1ccc(-c2[nH]ncc2-c2ccccc2OC)c(O)c1	?	3.29µM*	11.9%	-21.2
O=C1OCC/C1=C1/NCCNC1=O	.	.	.	-22.5
CCN(Cc1ccccc1)C(c1cccc(C#N)c1)c1nnnn1C(C)(C)C (stereo unspecified)	?	10.4µM*	?	-21.8
COc1ccccc1Oc1c(C)oc2c(CN3CCN(CCO)CC3)c(O)ccc2c1=O	16.7%	22.2%	-5.2%	21.9
SMILES	HCV inhibitor	Pf growth 48h	Pf growth 96h	HCMV inh
Fc1cc(Br)ccc1Nc1c2c(nc3nc(-c4cccs4)nn13)CCCC2	.	.	.	-60.0*
COc1cccc(Cn2cccc(NC(=O)Nc3ccccc3C)c2=O)c1	10µM*	-1.3%	32.9%	-16.7
CCOC(=O)c1c(C)[nH]c(NC(=O)NNC(=O)c2ccc(OC)cc2)c1C	-3.3%	-12.9%	-10.4%	-20.6
COc1ccc(N(Cc2nc3cc(C)c(C)cc3[nH]2)Cc2nc3cc(C)c(C)cc3[nH]2)cc1	.	.	.	20.3
Cc1cc(C)c(NC(=O)NC2CCCCC2)c(C)c1	9.2%	-3.3%	5.9%	37.9
S=C(NC1CCCCC1)NN(c1ccccc1)c1ccccc1	?	11.7µM*	2.94µM*	?
Cn1cc(CN2CCCC(C(=O)c3ccc(-c4ccccc4)c(F)c3)C2)cn1 (stereo unspecified)	?	?	?	-12.9
Cc1coc2cc3oc(=O)c(CCC(=O)NCc4ccccn4)c(C)c3cc12	1µM*	?	-4.2%	-27.5
COc1ccc(CNc2nc(-c3ccco3)nn2C(=O)CC(C)C)cc1	.	.	.	72.1
O=c1cc(CN2CCN(C/C=C/c3ccccc3)CC2)c2cc(O)c(-c3ccccc3)cc2o1	?	0.928µM*	1.04µM*	-5.0
Cc1cc2oc(=O)cc(CN3CCCCC3C)c2cc1C(C)C (stereo unspecified)	12.6µM*	14.7µM*	?	-35.0
O=S(=O)(O)c1cccc(N=Nc2c(O)ccc3ccccc23)c1	4.3%	?	10.4µM*	-18.1
COCCN(CCOC)S(=O)(=O)c1ccc(C(=O)Nc2nnc(COC)o2)cc1	13.9%	18.5%	1.8%	4.9
O=C(Nc1ccc(Cl)cc1)Nc1nc(-c2sccc2Br)cs1	18.4%	8.28µM*	9.28µM*	?
CCN(Cc1ccccc1)C(=O)COC(=O)c1cnc(C)cn1	9.5%	0.6%	34.5%	-22.6
COC1=C(C)C(=O)C2=C(C1=O)C(CO)N1C(C#N)C3CC4C(C1C2N1CCOC41)N3C (stereo unspecified)	.	.	.	-99.2*
O=C(Nc1ccc(Cl)c(Cl)c1)OCc1cnc(Cl)s1	11.2µM*	31.1%	-6.0%	1.3
Cn1c(=O)[nH]c(=O)c2c1nc(N1CCCC1)n2CC(O)COc1ccccc1 (stereo unspecified)	15.9%	.	?	-18.1
Cc1ccc2nc(-c3cccc(NC(=O)c4cccc5ccccc45)c3)oc2c1	.	.	.	-5.8
COc1ccccc1N1CCN(c2nc3ccc(C)cc3nc2-n2nc(C)cc2C)CC1	.	.	.	-16.4
COc1cc(/C=C2\SC(=O)NC2=O)ccc1Oc1ccc([N+](=O)[O-])cn1	6.3%	-7.3%	-12.3%	-60.2*
O=C(Nc1cc(C(F)(F)F)ccc1N1CCCCC1)c1cccc([N+](=O)[O-])c1	?	14.7µM*	?	-76.8*
Cc1cc(NC(=O)Cn2nnc3sc4c(c3c2=O)CCC(C(C)(C)C)C4)no1 (stereo unspecified)	11.2µM*	10.4µM*	4.0%	?
Cc1ccc(N2Cc3ccccc3C2=O)cc1	-10.6%	-14.0%	46.7%	36.3
CCOc1ccc(CNC(=O)C2Cc3ccccc3N2C(=O)CC)cc1 (stereo unspecified)	.	.	.	4.3
COc1cc(C(=O)N2CCC(c3nc4ccccc4o3)CC2)cc(OC)c1OC	.	.	.	57.4
C=CCc1cccc(CNc2ccc(S(=O)(=O)Nc3nccnc3OC)cc2)c1O	12.6%	19.4%	?	1.9
C=CCN(CC=C)CC(O)Cn1c2ccccc2c2ccccc21 (stereo unspecified)	-27.1%	5.86µM*	?	16.1
CN(c1cccc(Cl)c1)S(=O)(=O)c1cccc(C(=O)Nc2ccc3c(c2)CCC3)c1	6.31µM*	?	?	-87.2*
